This is a sample that favours compounds with a hit; in the whole collection about 12% have one here.
FMDV antiviral: antivirals against foot and mouth disease virus | FMDV antiviral cell-based qHTS | Potency, µM (titrated, usually from 57.9 µM), without a hit: top-dose activity change, negative = inhibition, usual class: inhibitors | 410,000 compounds, 1.2% hits; calls by dose curve; tested in HEK293T cells; note: read-out not given here; potency is the fitted concentration of half-maximal effect; % is set by controls: 0 for no effect and ±100 for the full control effect; nearly all actives have a fitted effect of over 45% in size
Sm TGR block: inhibitors of Schistosoma mansoni thioredoxin glutathione reductase; Potency, µM (doses to about 114 µM), for the others: top-dose activity change, negative = inhibition, usual class: inhibitors; AID 485364; purified TGR, DTNB reduction, TNB absorbance 405 nm; 360,000 compounds, 3% hits; Q962Y6; active = well fitted inhibition curve with a large enough effect; inconclusive = small, poorly fitted or top-dose-only effect; inactive = no such curve, though single readings can be large or run the other way; note: potency is the fitted concentration of half-maximal effect; % is set by controls: 0 for no effect and ±100 for the full control effect; nearly all actives have a fitted effect of over 60% in size
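First, TGR (20 nM dispensed) and NADPH were mixed with compound. Second, a 15 min room-temperature incubation followed. Third, further NADPH and then DTNB were added to start the reaction. Finally, TNB absorbance was monitored kinetically.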
Cycloheximide cs: affects cycloheximide protein synthesis inhibition readout, counter-screen. max response, %. cell reporter, cycloheximide protein synthesis inhibition counterscreen. 300,000 compounds, 12% hits; in the data active = max response mostly above about 13%, no sharp cut-off; inactive = mostly below about 14%; note: read at 38.3 µM for the half of the compounds with a filed dose; 0% is about no effect
Shiga inhibitor: blocks Shiga toxin action in Vero cells; Vero cells, Shiga toxin protein synthesis inhibition reporter; inhibition, % at 38.7 µM; 290,000 compounds, 9.2% hits; in the data active = inhibition mostly above about 28%, no sharp cut-off; inactive = mostly below about 43%; note: 0% is about no effect
* marks the source's active call; other numbers are inactive results.

COCCN1C(=O)c2[nH]nc(-c3ccccc3O)c2C1c1ccc(OCc2ccccc2)c(OC)c1 (stereo not given) was read as FMDV antiviral -4%, Sm TGR block 1%, Cycloheximide cs -4 and Shiga inhibitor -4.
Cc1ccc(CSc2ncnc3ccccc23)cc1 was read as FMDV antiviral 1%, Sm TGR block 1%, Cycloheximide cs 21* and Shiga inhibitor 34.
Screening Cc1ccc(-n2c(SCC(=O)NCc3ccco3)nnc2-c2cccnc2)cc1 returned FMDV antiviral -4%, Sm TGR block 45µM*, Cycloheximide cs 6 and Shiga inhibitor -5.
For c1cc2[nH]snc2c2nc(C3CC3)nc12 the results were FMDV antiviral -3%, Sm TGR block 0%, Cycloheximide cs 28* and Shiga inhibitor 31.
For Cc1ccc2nc(NC(=O)C3CC(=O)N(Cc4ccco4)C3)sc2c1 (stereo not given) the results were FMDV antiviral 10%, Sm TGR block 0%, Cycloheximide cs 19* and Shiga inhibitor 25.
COCCN1CCN(Cc2cn(C)nc2-c2cccc(Cl)c2)CC1 was read as FMDV antiviral -6%, Sm TGR block -4%, Cycloheximide cs -3 and Shiga inhibitor -2.
Screening Cc1nc2cc(-c3ccsc3-n3c(C)ccc3C)[nH]n2c(=O)c1Cl returned FMDV antiviral 32µM*, Sm TGR block -27%, Cycloheximide cs -4 and Shiga inhibitor -1.
`Cc1ccc(CSc2nc3c(c(N(C)C)n2)CCCC3)cc1` gave FMDV antiviral -26%, Sm TGR block -4%, Cycloheximide cs 6 and Shiga inhibitor 5.
`Oc1c(CN2CCCC(C(F)(F)F)C2)cc(Cl)c2ccccc12` (stereo not given) gave FMDV antiviral -27%, Sm TGR block 2µM*, Cycloheximide cs 18 and Shiga inhibitor 10.
NC(=O)c1ccc(NC(=O)c2ccc(CN3CCOCC3)cc2)cc1 was read as FMDV antiviral 0%, Sm TGR block -15%, Cycloheximide cs -2 and Shiga inhibitor -11.
For c1ccc(CSc2nnc3c(n2)OC(c2ccco2)Nc2ccccc2-3)cc1 (stereo not given) the results were FMDV antiviral -4%, Sm TGR block 11µM*, Cycloheximide cs 26* and Shiga inhibitor 86*.
For CCOc1ccc(CNCc2c(C(=O)O)n(Cc3ccccc3C)c3cc(OC)ccc23)cc1OC the results were FMDV antiviral -4%, Sm TGR block 2%, Cycloheximide cs -3 and Shiga inhibitor 4.
`Cc1nc2c3ccccc3nc(NNC(=O)CCC(=O)N3CCN(c4cccc(Cl)c4)CC3)n2n1` gave FMDV antiviral inconclusive and Sm TGR block 2%.
Cc1cc(C(=O)Nc2ccc(S(=O)(=O)N3CCCC3)cc2)no1 was read as FMDV antiviral 0%, Sm TGR block -1%, Cycloheximide cs -2 and Shiga inhibitor 31.
`CCCCN(C)C(=S)Nc1ccc2nc(N3CCN(CC)CC3)cc(C)c2c1` gave FMDV antiviral -9%, Sm TGR block 4%, Cycloheximide cs 13 and Shiga inhibitor 82*.
For C=CCn1c(CCNC(=O)c2ccc(Cl)c(Cl)c2)nnc1SCCOc1ccc(OC)cc1 the results were FMDV antiviral 28µM*, Sm TGR block -1%, Cycloheximide cs -1 and Shiga inhibitor 38.
COc1ccc(-c2n[nH]c3c2C(c2ccc(O)cc2)N(c2ccc(Br)cc2)C3=O)cc1 (stereo not given) was read as FMDV antiviral 32µM* and Sm TGR block -14%.
For Cc1ccc(C)n1-c1cccc(NC(=O)c2ccccc2)c1 the results were FMDV antiviral inconclusive, Sm TGR block inconclusive, Cycloheximide cs 19* and Shiga inhibitor 38*.
CCOC(=O)C1=C(C)N=C2SC(C(=O)OC)=CC(=O)N2C1c1ccc(OC)cc1 (stereo not given) was read as FMDV antiviral 14µM*, Sm TGR block 4%, Cycloheximide cs -4 and Shiga inhibitor -5.
`O=C(NC1CCCC1)c1ccc(CSc2nc3cccnc3n2Cc2ccccc2F)cc1` gave FMDV antiviral inconclusive and Sm TGR block 0%.
Screening Cc1ccc(NC(=S)NCCSc2ccc(Cl)cc2)cc1 returned FMDV antiviral 19%, Sm TGR block -16%, Cycloheximide cs -2 and Shiga inhibitor 27.
Cc1ccc(C(=O)c2cn(Cc3ccc(F)cc3)c3nc(C)ccc3c2=O)cc1 was read as FMDV antiviral -6% and Sm TGR block -4%.
Screening CCOc1ccc(-n2c(SCC(=O)N3CCc4ccccc43)nc3c([nH]c4ccccc43)c2=O)cc1 returned FMDV antiviral -4% and Sm TGR block 8%.
For COc1ccc2c(c1OC)C(=O)OC2 the results were FMDV antiviral -3%, Sm TGR block 1%, Cycloheximide cs -2 and Shiga inhibitor -18.
O=c1c2ccccc2nnn1CSc1nnc(-c2ccco2)o1 was read as FMDV antiviral 55%, Sm TGR block -1%, Cycloheximide cs 20* and Shiga inhibitor 38.
Screening Cn1cccc1/C=N/NC(=O)c1cc(-c2cccs2)nc2ccccc12 returned FMDV antiviral 0%, Sm TGR block -8%, Cycloheximide cs -2 and Shiga inhibitor 15.
`CC(=O)c1cccc(NC(=O)c2nc3ccccc3n(C)c2=O)c1` gave FMDV antiviral 26% and Sm TGR block -4%.
For CC12CCC(=O)C=C1CCC1C2CCC2(C)C(c3csc(N)n3)CCC12 (stereo not given) the results were FMDV antiviral 13µM*.
CCOc1ccc2c(c1)S/C(=C\c1cccs1)C(=O)N2 was read as FMDV antiviral 83%, Sm TGR block 6%, Cycloheximide cs 31* and Shiga inhibitor 69*.
For O=C(CSc1cn(CCNC(=O)c2cccs2)c2ccccc12)NCc1ccccc1 the results were FMDV antiviral -20%, Sm TGR block -10%, Cycloheximide cs 11* and Shiga inhibitor 15.
`Cc1cc(C)n(-c2nc3cc(Cl)ccc3nc2Nc2ccc(CC(=O)O)cc2)n1` gave FMDV antiviral -18% and Sm TGR block 2%.
For O=C(CCc1ccc(O)cc1)c1c(O)cc(O)cc1O the results were FMDV antiviral 2%, Sm TGR block 10%, Cycloheximide cs 20* and Shiga inhibitor 15.
Screening Cn1c(Cc2ccc3c(c2)OCO3)nnc1SCC(=O)N1CCc2ccccc2C1 returned FMDV antiviral 10%, Sm TGR block 45µM*, Cycloheximide cs 0 and Shiga inhibitor -7.
COc1ccc(/C=C(\NC(=O)c2ccc(C)cc2)C(=O)Nc2ccc(C(=O)O)cc2)cc1 was read as FMDV antiviral 31%, Sm TGR block 1%, Cycloheximide cs 31* and Shiga inhibitor 26.
`Cc1ccc(CNC(=S)Nc2cc(C(=O)O)ccc2C)cc1` gave FMDV antiviral -16%, Sm TGR block -14%, Cycloheximide cs 1 and Shiga inhibitor -15.
Cc1cc(C)cc(NC(=O)COC(=O)CCCC2=NS(=O)(=O)c3ccccc3N2)c1 was read as FMDV antiviral -6%, Sm TGR block -5%, Cycloheximide cs 0 and Shiga inhibitor 10.
`CCc1ccc(S(=O)(=O)c2nnn3c2nc(NC2CCCCCC2)c2sccc23)cc1` gave FMDV antiviral -23% and Sm TGR block 2%.
For O=C(NC1(C(F)(F)F)NC(=O)N(CC2CCCCC2)C1=O)c1ccco1 (stereo not given) the results were Sm TGR block 79µM*, Cycloheximide cs -8 and Shiga inhibitor -7.

Source: PubChem
